# Data taken from ChEMBL document CHEMBL1961873, “Compounds: GSK PKIS; Assays: Nanosyn kinase panel” (2012).
# Experiments:
# [1] = molecular target: Glycogen synthase kinase-3 beta (Homo sapiens) (UniProt P49841); conditions: at 1 µM;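 further: reported values are mean percent inhibition of GSK3B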
# [2] = molecular target: Homeodomain-interacting protein kinase 1 (Homo sapiens) (UniProt Q86Z02); conditions: at 0.1 µM
# [3] = molecular target: Homeodomain-interacting protein kinase 1 (Homo sapiens) (UniProt Q86Z02); conditions: at 1 µM
# [4] = molecular target: T1, Homeodomain-interacting protein kinase 4 (Homo sapiens) (UniProt Q8NE63); conditions: at 0.1 µM
# T1 sequence (whole entry): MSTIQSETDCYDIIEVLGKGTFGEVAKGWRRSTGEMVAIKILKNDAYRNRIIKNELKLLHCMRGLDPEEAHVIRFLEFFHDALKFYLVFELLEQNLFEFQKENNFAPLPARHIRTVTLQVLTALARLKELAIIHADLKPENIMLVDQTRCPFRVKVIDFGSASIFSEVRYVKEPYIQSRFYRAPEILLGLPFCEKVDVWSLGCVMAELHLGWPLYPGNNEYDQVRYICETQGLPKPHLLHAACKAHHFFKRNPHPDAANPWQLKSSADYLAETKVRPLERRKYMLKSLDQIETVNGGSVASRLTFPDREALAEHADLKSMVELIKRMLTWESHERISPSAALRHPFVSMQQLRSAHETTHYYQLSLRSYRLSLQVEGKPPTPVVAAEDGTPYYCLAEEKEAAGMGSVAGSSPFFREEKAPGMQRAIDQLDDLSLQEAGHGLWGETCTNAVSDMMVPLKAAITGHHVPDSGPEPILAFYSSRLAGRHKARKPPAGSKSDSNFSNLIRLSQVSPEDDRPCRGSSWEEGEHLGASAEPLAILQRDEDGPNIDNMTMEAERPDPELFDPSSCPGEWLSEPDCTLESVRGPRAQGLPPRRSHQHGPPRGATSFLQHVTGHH
# [5] = molecular target: T1, Homeodomain-interacting protein kinase 4 (Homo sapiens); conditions: at 1 µM
# [6] = molecular target: Mitogen-activated protein kinase 9 (Homo sapiens) (UniProt P45984); conditions: at 0.1 µM
# [7] = molecular target: Mitogen-activated protein kinase 9 (Homo sapiens) (UniProt P45984); conditions: at 1 µM
# [8] = molecular target: Mitogen-activated protein kinase 1 (Homo sapiens) (UniProt P28482); conditions: at 0.1 µM
# [9] = molecular target: Mitogen-activated protein kinase 1 (Homo sapiens) (UniProt P28482); conditions: at 1 µM
# [10] = molecular target: Mitogen-activated protein kinase 3 (Homo sapiens) (UniProt P27361); conditions: at 0.1 µM;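 further: each value is a mean inhibition figure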
# Mitogen-activated protein kinase 3 (Homo sapiens), sequence (P27361 whole entry): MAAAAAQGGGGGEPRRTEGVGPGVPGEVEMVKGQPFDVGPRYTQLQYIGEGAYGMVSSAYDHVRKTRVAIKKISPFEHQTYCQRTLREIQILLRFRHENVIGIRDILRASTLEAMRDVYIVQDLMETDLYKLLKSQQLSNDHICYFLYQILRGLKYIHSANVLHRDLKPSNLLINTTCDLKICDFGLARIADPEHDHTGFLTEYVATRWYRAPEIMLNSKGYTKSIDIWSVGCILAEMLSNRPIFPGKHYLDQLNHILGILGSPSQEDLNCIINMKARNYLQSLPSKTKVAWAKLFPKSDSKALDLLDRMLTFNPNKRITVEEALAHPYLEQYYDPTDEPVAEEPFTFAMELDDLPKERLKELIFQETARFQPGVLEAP
# Mitogen-activated protein kinase 1 (Homo sapiens), sequence (P28482 whole entry): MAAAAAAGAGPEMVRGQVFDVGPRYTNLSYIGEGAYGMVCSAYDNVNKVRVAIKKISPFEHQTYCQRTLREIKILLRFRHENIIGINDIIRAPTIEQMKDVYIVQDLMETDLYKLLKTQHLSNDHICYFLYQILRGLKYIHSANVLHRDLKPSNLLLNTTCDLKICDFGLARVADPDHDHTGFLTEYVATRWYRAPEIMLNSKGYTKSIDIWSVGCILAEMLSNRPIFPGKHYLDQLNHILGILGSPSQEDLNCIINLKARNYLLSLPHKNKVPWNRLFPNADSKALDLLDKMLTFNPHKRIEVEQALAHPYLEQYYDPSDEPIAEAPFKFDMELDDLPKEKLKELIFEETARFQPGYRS
# Glycogen synthase kinase-3 beta (Homo sapiens), sequence (P49841 whole entry, looked up): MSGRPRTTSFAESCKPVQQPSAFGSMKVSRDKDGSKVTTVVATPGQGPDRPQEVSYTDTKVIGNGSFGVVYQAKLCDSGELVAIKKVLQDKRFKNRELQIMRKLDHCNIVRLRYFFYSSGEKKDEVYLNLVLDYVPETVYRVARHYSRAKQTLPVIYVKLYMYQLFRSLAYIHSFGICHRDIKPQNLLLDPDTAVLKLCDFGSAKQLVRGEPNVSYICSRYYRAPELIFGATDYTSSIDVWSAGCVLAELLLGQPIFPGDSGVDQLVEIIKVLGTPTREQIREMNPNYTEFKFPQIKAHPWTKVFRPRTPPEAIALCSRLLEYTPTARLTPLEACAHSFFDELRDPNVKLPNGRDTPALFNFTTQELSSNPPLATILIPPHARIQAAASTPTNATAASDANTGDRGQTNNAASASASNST
# Mitogen-activated protein kinase 9 (Homo sapiens), sequence (P45984 whole entry, looked up): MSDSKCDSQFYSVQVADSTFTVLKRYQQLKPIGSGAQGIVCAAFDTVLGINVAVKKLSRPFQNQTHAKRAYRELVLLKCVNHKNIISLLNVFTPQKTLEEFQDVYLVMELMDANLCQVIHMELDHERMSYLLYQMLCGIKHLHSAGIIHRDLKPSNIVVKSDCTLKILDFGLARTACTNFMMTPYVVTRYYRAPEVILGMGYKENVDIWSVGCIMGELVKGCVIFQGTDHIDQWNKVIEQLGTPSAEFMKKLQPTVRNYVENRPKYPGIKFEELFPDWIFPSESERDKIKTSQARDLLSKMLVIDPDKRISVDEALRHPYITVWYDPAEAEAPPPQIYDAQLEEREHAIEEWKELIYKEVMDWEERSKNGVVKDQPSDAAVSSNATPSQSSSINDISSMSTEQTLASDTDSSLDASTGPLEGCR
# Homeodomain-interacting protein kinase 1 (Homo sapiens), sequence (Q86Z02 whole entry, looked up): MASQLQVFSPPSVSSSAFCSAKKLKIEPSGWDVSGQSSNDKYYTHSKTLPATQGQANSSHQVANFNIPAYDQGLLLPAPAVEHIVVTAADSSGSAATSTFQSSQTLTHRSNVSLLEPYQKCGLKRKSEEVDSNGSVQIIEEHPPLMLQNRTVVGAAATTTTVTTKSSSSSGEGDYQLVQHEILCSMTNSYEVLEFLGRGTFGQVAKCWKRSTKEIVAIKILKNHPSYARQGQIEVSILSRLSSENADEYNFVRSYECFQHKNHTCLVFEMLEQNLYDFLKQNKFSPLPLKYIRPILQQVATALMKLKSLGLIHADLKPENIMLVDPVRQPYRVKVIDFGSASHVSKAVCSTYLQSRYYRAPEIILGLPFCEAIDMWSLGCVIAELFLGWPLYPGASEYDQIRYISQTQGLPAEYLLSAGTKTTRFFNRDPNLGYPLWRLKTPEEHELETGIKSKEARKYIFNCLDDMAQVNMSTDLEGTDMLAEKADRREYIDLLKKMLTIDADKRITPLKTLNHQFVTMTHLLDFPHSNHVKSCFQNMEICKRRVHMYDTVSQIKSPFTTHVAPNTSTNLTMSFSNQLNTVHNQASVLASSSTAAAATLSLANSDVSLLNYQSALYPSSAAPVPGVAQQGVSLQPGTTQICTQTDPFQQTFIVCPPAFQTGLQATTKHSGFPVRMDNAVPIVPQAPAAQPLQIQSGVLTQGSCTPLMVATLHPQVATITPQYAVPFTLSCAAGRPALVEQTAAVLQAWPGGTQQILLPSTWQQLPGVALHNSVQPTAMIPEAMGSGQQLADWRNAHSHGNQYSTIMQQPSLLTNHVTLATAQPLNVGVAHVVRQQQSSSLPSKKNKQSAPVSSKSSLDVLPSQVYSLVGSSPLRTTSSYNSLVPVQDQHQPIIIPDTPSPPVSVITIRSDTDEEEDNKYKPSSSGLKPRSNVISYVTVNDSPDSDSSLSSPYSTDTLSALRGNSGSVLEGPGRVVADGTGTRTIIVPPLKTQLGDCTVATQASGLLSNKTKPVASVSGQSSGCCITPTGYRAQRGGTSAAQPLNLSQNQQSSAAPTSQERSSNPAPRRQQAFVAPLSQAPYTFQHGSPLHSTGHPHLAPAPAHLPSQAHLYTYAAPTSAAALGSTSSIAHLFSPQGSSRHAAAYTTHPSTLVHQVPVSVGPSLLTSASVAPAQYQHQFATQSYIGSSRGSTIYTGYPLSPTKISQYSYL
SMILES,inhibition [1] [%],inhibition [2] [%],inhibition [3] [%],inhibition [4] [%],inhibition [5] [%],inhibition [6] [%],inhibition [7] [%],inhibition [8] [%],inhibition [9] [%],inhibition [10] [%]
CCn1c(-c2nonc2N)nc2cncc(C(=O)N3CC[C@H](N)C3)c21,12.1,1.36,8.14,0.99,3,8.24,9.12,4.87,7.62,3.48
Cc1cc(O)cc(C)c1/C=C/c1cncc(-c2nn[nH]n2)c1,2.36,-4.42,-1.96,1.12,3.32,7.47,9.2,4.59,5.51,4.38
CCCN1CCC(Oc2cc(Nc3nc(Nc4cccc(F)c4C(N)=O)c4cc[nH]c4n3)c(OC)cc2Cl)CC1,9.38,2.76,18.8,3.27,24.8,1.29,2.98,0.93,17.9,0.36
CCN1CCC(CC(=O)Nc2n[nH]c3nc(-c4cccs4)c(Br)cc23)CC1,68.7,3.88,6.48,2.06,8.88,-5.62,-3.11,-4.72,-6.9,-1.1
O=C1Nc2ccc(C(=O)c3ccco3)cc2C1=Cc1cc(Cl)c(O)c(Cl)c1,75.8,14,54.1,4.69,32.9,2.31,6.22,2.44,4.55,1.44
N#Cc1c(NC(=O)c2cccc3ccccc23)sc2c1CCCC2,6.89,-2.43,1.91,-1.01,2.45,6.07,25.4,2.02,3.91,-0.53
COc1ccc(-c2coc3ncnc(N)c23)cc1,2.62,-1.54,0.23,-1.26,0.51,4.38,5.45,4.53,6.4,5.16
COc1cc2ncn(-c3cc(O[C@H](C)c4ccccc4Cl)c(C(N)=O)s3)c2cc1OC,23,3.82,12.1,11.2,30.2,2.72,3.88,5.57,4.8,2.92
CCn1c(-c2nonc2N)nc2c(N3CCCC3)nccc21,3.59,-0.15,6.29,-0.26,2.71,-4.08,-4.92,-2.76,-3.21,0.68
CCn1c(-c2nonc2N)nc2ccncc21,5.32,-3.19,0.47,-0.89,-0.65,3.39,2.53,13.4,1.62,2.94
CCn1c(-c2nonc2N)nc2c(C#CC(C)(C)O)nc(CN3CCCC3)cc21,18.9,-1.35,2.58,-1.44,0.75,0.67,-2.07,-1.09,0.12,0.51
Fc1cccc(COc2ccc(Nc3ncnc4cc(-c5ccc[nH]5)sc34)cc2Cl)c1,1.92,-5.52,-2.5,-1.95,2.7,2.73,3.15,3.5,4.2,0.89
COc1cc2ncn(-c3cc(O[C@@H](C)c4ccccc4Cl)c(C(N)=O)s3)c2cc1OC,5.97,-0.99,4.95,2.88,22.1,2.45,8.24,5.66,6.55,4.78
c1cnn2ncc(-c3ccnc(Nc4ccc5c(c4)OCCO5)n3)c2c1,91,86.2,93,42.3,79.8,12.8,54.4,6.5,24,6.55
COc1cc(C)c(NC(=O)CN(C)C)cc1Nc1nc(Nc2cccc(F)c2C(N)=O)c2cc[nH]c2n1,0.98,13.9,60.6,15.9,63.4,3.11,12.6,2.86,4.47,2.47
CS(=O)(=O)CCNCc1nc(-c2ccc3ncnc(Nc4ccc(F)c(Cl)c4)c3c2)cs1,1.99,1.07,5.32,3.32,18.8,1.61,4.55,4.72,5.04,1.63
CCCN1CCC=C(c2ccc(Nc3nc(Nc4ccccc4C(N)=O)c4cc[nH]c4n3)c(C)c2)C1,17.1,16.3,59.6,15.1,56.5,46.5,84.9,6.87,29.5,6.39
CCc1cccc(NC(=O)Nc2ccc(Oc3ccc4nc(NC(=O)OC)[nH]c4c3)cc2)c1,6.49,1.47,4.9,7.33,13.9,2.67,1.01,2.12,0.03,2.25
CCn1c(-c2nonc2N)nc2c(C#CC(C)(C)O)nc(OC[C@@H](N)c3ccccc3)cc21,76,1.19,13.3,1.04,8.34,-0.01,-0.83,-1.1,3.38,-3.17
CS(=O)(=O)CCNCc1ccc(-c2ccc3ncnc(Nc4ccc(OCc5cccc(F)c5)c(C(F)(F)F)c4)c3c2)o1,-0.18,-1.8,-2.73,-1.19,-0.51,5.87,4.78,5.04,5.42,2.83

SMILES,inhibition [1] [%],inhibition [2] [%],inhibition [3] [%],inhibition [4] [%],inhibition [5] [%],inhibition [6] [%],inhibition [7] [%],inhibition [8] [%],inhibition [9] [%],inhibition [10] [%]
NCc1ccc(-c2nc(-c3ccc(Cl)c(O)c3)c(-c3ccncc3)[nH]2)cc1,65.4,0.11,5.53,0.99,8.45,4.51,15.8,-0.32,0.67,0.94
COc1ccc(-c2nn3ncccc3c2-c2ccnc(Nc3ccc(Cl)c(C(F)(F)F)c3)n2)cc1,4.05,-0.18,-0.9,1.05,1.36,1.72,4.38,3.47,3.46,4.84
CCn1c(-c2nonc2N)nc2cnc(Oc3cccc(NC(=O)c4ccc(OCCN5CCOCC5)cc4)c3)cc21,53.9,1.81,11.5,0.11,10.4,3.93,5.85,3.22,4.07,2.43
COc1ccc(-c2ccncc2)cc1C(N)=O,4.32,-2.78,3.84,0.07,4.19,4.22,5.45,5.23,6.46,3.61
CS(=O)(=O)Nc1ccc(N/C=C2\C(=O)Nc3ccccc32)cc1,17.2,-1.53,3.36,0.6,4.82,0.25,5.63,-4.34,-2.51,-0.36
CN(C)c1cc2c(Nc3ccc4nc(Cc5ccccc5)[nH]c4c3)ncnc2cn1,2.68,0.23,2.19,2.51,4.06,10.2,1.8,4.86,6.26,3.48
NC(=O)c1cccc(Nc2nccc(Nc3cccc4[nH]ncc34)n2)c1,35,1.13,7.88,3.21,21.2,-6.25,4.55,-3.75,-0.34,-3.05
Cc1nnc(-c2ccc(C)c(-c3ccc(C(=O)Nc4cccc(C#N)c4)cc3)c2)o1,3.29,-1.32,-2.46,0.46,0.28,4,2.96,0.61,2.56,3.17
CNC(=O)c1cncc(/C=C/c2c(Cl)cccc2Cl)c1,1.92,-2.63,4.11,1.25,7.87,4.08,10.1,5,4.6,5.34
COC(=O)Nc1nc2cc(Oc3ccc(NC(=O)Nc4cccc(C(=O)O)c4)cc3)ccc2[nH]1,2.13,-2.08,0.32,0.29,3.06,-0.11,-0.13,0.56,0.1,0.92
Nc1ncnc2occ(-c3ccc(NC(=O)Nc4cccc(C(F)(F)F)c4)cc3)c12,11,5.73,37.4,67.4,78.3,3.31,14.5,4.78,6.77,4.22
COc1cc2ncn(-c3cc(OCc4ccccc4Cl)c(C(N)=O)s3)c2cc1OC,9.93,0.06,5.3,7.28,45.1,2.23,4.49,0.95,1.08,-0.15
COc1ccccc1Nc1ncc(-c2ccccc2)o1,2.74,-3.68,0.57,-0.52,0.15,4.12,3.07,5.93,6.15,4.06
CC(C)=Cc1cccc2c1/C(=N/Nc1ccc(S(N)(=O)=O)cc1)C(=O)N2,44,2.49,10.8,1.38,6.2,-0.73,6.66,-0.23,0.78,0.6
Nc1nc(-c2ccccn2)c(-c2ccc3ncccc3n2)s1,8.29,4.06,10.3,3.92,10.1,2.16,2.28,1.86,2.54,1.83
O=C1NC(=O)C(c2ccc(Cl)cc2)=C1Nc1ccc(Cl)c(C(=O)O)c1,,2.13,4.29,1.76,1.98,0.98,5.72,,-5.59,-1.99
O=C1NC(=O)C(c2ccccc2Cl)=C1Nc1cccc(O)c1,,1.81,7.57,0.96,3.38,2.21,2.41,2.64,2.43,2.98
O=C(Nc1n[nH]c2nc(-c3ccco3)c(Br)cc12)C1CC1,,-1.07,3.67,0.54,2.1,2.66,3.7,-0.07,5.13,5.33
CS(=O)(=O)CCNCc1ccc(-c2ccc3ncnc(Nc4ccc(OCc5ccccc5)c(Cl)c4)c3c2)o1,3.95,-2.41,2.91,4.33,7.49,-0.54,1.16,2.06,1.18,1.84
Nc1ncnc2occ(-c3ccc(NC(=O)Nc4cc(C(F)(F)F)cc(C(F)(F)F)c4)cc3)c12,7.52,0.45,11.7,14.4,63.3,2.13,6.77,2.73,1.95,0.6
